Laboratory results reported in the supplement of paper PMC11219838.
Values without a mark were called inactive.

Tested on: Meloidogyne hapla J2
Experiment: proportion of mobile M. hapla J2 relative to DMSO control (fraction of DMSO control); higher = more viable, less nematicidal, active = 0.7 or less
Conditions: 60 µM; 5 days; temperature: 20 °C
Method in brief: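 About 25 M. hapla J2 were placed in each well of a 96-well plate in distilled water, and compound was pinned in to a final 60 µM with 0.6% v/v DMSO. The sealed plates were shaken at 200 rpm at 20 °C for 5 days, after which 2 µL of 1 M NaOH went into each well. Mobility was then scored under the microscope and divided by the mean value from DMSO-only wells on the same plate. Each plate held eight such DMSO wells, and two biological replicates were averaged.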

| Compound | proportion of mobile M. hapla J2 |
| --- | --- |
| O=C(CSc1nnc(-c2ccco2)o1)Nc1cc(Cl)ccc1Cl | 1.01 |
| Cc1cccc(-c2noc(COc3ccc(Cl)cc3)n2)c1 | 1.04 |
| COc1ccc(-c2nnc(SCC(=O)Nc3ccc(C(C)C)cc3)o2)cc1 | 0.967 |
| CCc1ccc(NC(=O)CSc2nnc(-c3ccc(Cl)cc3Cl)o2)cc1 | 0.785 |
| O=C(CSc1nnc(-c2cccc3ccccc23)o1)c1ccc(F)cc1 | 0.912 |
| COc1ccc(C)cc1NC(=O)CSc1nnc(-c2ccc(Br)cc2)o1 | 0.938 |
| Cn1c(SCc2nc(-c3ccccc3)no2)nnc1-c1ccco1 | 0.98 |
| CC(=O)Nc1ccc(NC(=O)c2ccccc2-c2nc(-c3ccccc3Cl)no2)cc1 | 0.866 |
| Brc1ccc(-c2nc(-c3ccncc3)no2)cc1 | 0.953 |
| O=C(CSc1nnc(-c2cccc3ccccc23)o1)Nc1cccc(F)c1 | 0.999 |
| Nc1nc(CSc2nnc(-c3ccccc3)o2)cs1 | 0.752 |
| COc1ccc(C(=O)CSc2nnc(-c3cccc(Br)c3)o2)cc1 | 1.04 |
| Cc1cc(NC(=O)CSc2nnc(-c3ccccc3Cl)o2)no1 | 0.915 |
| CC(C)Oc1cccc(-c2nc(-c3ccccn3)no2)c1 | 1.01 |
| COc1ccc(-c2noc(-c3ccccc3C)n2)cc1 | 0.898 |
| Cc1ccccc1OCc1nc(-c2ccc(Br)cc2)no1 | 0.788 |
| Cc1cc(OC(C)c2nc(-c3ccccn3)no2)ccc1Cl (stereo not given) | 1.03 |
| COc1ccc(-c2noc(COc3ccc(C(C)(C)C)cc3Br)n2)cc1 | 0.82 |
| Cc1ccc(-c2nnc(SCC(=O)NCc3ccccc3)o2)cc1 | 1.04 |
| Brc1ccc(-c2noc(-c3ccc4c(c3)OCO4)n2)cc1 | 1.03 |

Tested on: Caenorhabditis elegans dauer (daf-2(e1370))
Experiment: proportion of mobile C. elegans dauer larvae relative to DMSO control (fraction of DMSO control); higher = more viable, less nematicidal, active = 0.63 or less; extreme values may be limits of the assay
Conditions: 60 µM; 5 days; temperature: 20 °C
Method in brief: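 Synchronized C. elegans daf-2(e1370) larvae were held at 25 °C for 48 h on MYOB plates with E. coli OP50 to form dauers, and about 20 dauers were added per 96-well well in liquid NGM. Compound was pinned to 60 µM final (0.6% v/v DMSO), and sealed plates were shaken at 200 rpm for 5 days at 20 °C. The proportion of mobile worms was scored under a dissection microscope relative to DMSO controls and averaged over two biological replicates.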

| Compound | proportion of mobile C. elegans dauer larvae |
| --- | --- |
| COc1cccc(NC(=O)CSc2nnc(-c3ccc(Br)cc3)o2)c1 | 1 |
| Cc1ccc(NC(=O)CSc2nnc(-c3ccccc3)o2)c(C)c1 | 1 |
| COc1ccc(NC(=O)CSc2nnc(-c3ccc(Br)cc3)o2)cc1 | 1 |
| c1ccc(-c2noc(CSc3nc4ccccc4[nH]3)n2)cc1 | 1 |
| Cc1ccc(-c2nc(-c3ccc(Br)cc3)no2)cc1 | 1 |
| Cc1ccc(SCc2nc(-c3cccnc3)no2)cc1 | 0.75 |
| Cc1ccccc1OCc1nc(-c2cccs2)no1 | 1 |
| CCc1ccc(C(=O)Nc2ccccc2-c2nc(-c3ccncc3)no2)cc1 | 1 |
| O=C(c1ccccc1-c1nc(-c2ccc(F)cc2)no1)N1CCCC1 | 1 |
| Cc1ccc(-c2nc(-c3cccc(C)c3)no2)cc1 | 1 |
| O=C(CSc1nnc(-c2ccncc2)o1)Nc1ccccc1Cl | 1 |
| c1ccc(-c2noc(-c3cccs3)n2)cc1 [tioxazafen] | 0 (active) |
| Cc1ccc(-c2nnc(SCc3ccccc3C#N)o2)cc1 | 1 |
| Cc1ccc(SCc2nc(-c3ccccc3)no2)cc1 | 1 |
| CCOc1ccccc1-c1nnc(SCc2ccccc2)o1 | 1 |
| COc1cccc(-c2noc(-c3ccc(C)cc3Cl)n2)c1 | 1 |
| Cc1ccc(-c2nnc(SCC(=O)Nc3nccs3)o2)cc1 | 1 |
| Cc1ccc(OCc2nc(-c3ccccc3)no2)c(Br)c1 | 1 |
| O=C(CSc1nnc(-c2ccco2)o1)Nc1cc(Cl)ccc1Cl | 1 |
| Cc1cccc(-c2noc(COc3ccc(Cl)cc3)n2)c1 | 1 |
| COc1ccc(-c2nnc(SCC(=O)Nc3ccc(C(C)C)cc3)o2)cc1 | 1 |
| CCc1ccc(NC(=O)CSc2nnc(-c3ccc(Cl)cc3Cl)o2)cc1 | 1 |
| O=C(CSc1nnc(-c2cccc3ccccc23)o1)c1ccc(F)cc1 | 1 |
| COc1ccc(C)cc1NC(=O)CSc1nnc(-c2ccc(Br)cc2)o1 | 1 |
| Cn1c(SCc2nc(-c3ccccc3)no2)nnc1-c1ccco1 | 1 |
| CC(=O)Nc1ccc(NC(=O)c2ccccc2-c2nc(-c3ccccc3Cl)no2)cc1 | 1 |
| Brc1ccc(-c2nc(-c3ccncc3)no2)cc1 | 0.767 |
| O=C(CSc1nnc(-c2cccc3ccccc23)o1)Nc1cccc(F)c1 | 1 |
| Nc1nc(CSc2nnc(-c3ccccc3)o2)cs1 | 1 |
| COc1ccc(C(=O)CSc2nnc(-c3cccc(Br)c3)o2)cc1 | 1 |
